In the library only some 3.8% were active in any assay of this set; here they are far more common.
ATXN2 expr inh = inhibitors of ATXN2 expression; HEK-293 ATXN2-luciferase reporter, luminescence, 24 h; Potency, µM (highest dose often 57 µM), inactives show at the top dose activity change, negative = inhibition, actives largely listed as inhibitors; 0.72% of 360,000 active; AID 1745845; also: % is scaled to controls: 0 for no effect and ±100 for the full control effect; nearly all actives have a fitted effect of over 55% in size
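qHTS (up to 57 uM final) was run with 24 h compound exposure of reporter cells at 37 °C. Each well was multiplexed: SteadyGlo luminescence measured ATXN2-luciferase expression after a fluorogenic Gly-Phe-AFC viability readout (25 uM final).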
S2 tox = cell viability loss in ATXN counter-screen | S2 cells (HEK-293 line with an ATXN2-luciferase reporter) viability, CellTiter-Fluor protease fluorescence, 24 h | Potency, µM (highest dose often 56.7 µM), hits mostly cytotoxic | 0.49% of 400,000 active | AID 651635; also: nearly all actives have a fitted effect of over 40% in size
A549 tox = kills or reduces viability of A549 cells in Nrf2 counter-screen. A549 ARE-Fluc cells, CellTiter-Fluor viability, 18-24 h. Potency, µM (titrated, usually from 46 µM), for the others: at the highest dose activity change, negative = cytotoxicity, most hits filed as inhibitors. 0.16% of 390,000 active. AID 504648; also: % is scaled to controls: 0 for no effect and ±100 for the full control effect
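A549 ARE_Fluc cells in 5% FBS OPTI-MEM were exposed to compounds in concentration-response for 18-24 h at 37 deg C. Viability was read by CellTiter-Fluor fluorescence (Ex 405/Em 525) after 30 min, before the luciferase read.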
Nrf2 block = Nrf2 pathway inhibition. A549 ARE-Fluc reporter, luciferase luminescence, 18-24 h. Potency, µM (top dose mostly 46 µM), for inactives: top-dose activity change, negative = inhibition, hits mostly inhibitors. 2.1% of 360,000 active; also: % is scaled to controls: 0 for no effect and ±100 for the full control effect; nearly all actives have a fitted effect of over 60% in size
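Quantitative HTS in A549 cells stably bearing an antioxidant response element-firefly luciferase construct. Inhibition of Nrf2-driven transcription was scored by luminescence after 18-24 h of compound exposure at 37 °C.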
TGFb SMAD3 inh = blocks TGF-b signaling; HepG2 CAGA-GFP TGF-b/SMAD3 reporter, GFP fluorescence, 18 h; TGF-beta stimulated, 500 pg/mL final; Potency, µM (doses to about 46.1 µM), for the others: at the top dose activity, negative = inhibition, usual class: inhibitors; 1.2% of 410,000 active; AID 588855; also: % is scaled to controls: 0 for no effect and ±100 for the full control effect; nearly all actives have a fitted effect of over 65% in size
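HEPG2 CAGA-GFP cells (1000/well, DMEM with 1% FBS) were pre-incubated 2 h at 37 degrees C, given compound by pin tool, then stimulated with TGF-beta at 500 pg/mL final for 18 h before per-cell GFP fluorescence imaging.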
HepG2 tox = HepG2 cytotoxicity, counter-screen for TGF-b inhibitors; HepG2 CAGA-GFP viability, ATP luminescence, 18 h; Potency, µM (doses to about 46.1 µM), without a hit: at the highest dose activity change, negative = cytotoxicity, most hits filed as cytotoxic; 0.76% of 410,000 active
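HepG2 CAGA-GFP cells (1000/well, DMEM with 1% FBS) received compound, then TGF-beta at 500 pg/mL final, and were incubated 18 hours at 37 degrees C. Viability was read by CellTiter-Glo luminescence. Media-only wells were set as complete cell-killing and DMSO as no toxicity.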
* hit, by the source's call; i = inactive; ? = inconclusive; nt = no result shown; [ ] = another dose, or the depositor's remark. Calls follow the shape of the dose curve; as a rule, active = well fitted curve in the direction sought with a large enough effect; inconclusive = small, poorly fitted or top-dose-only effect, or another doubt; inactive = no such curve, though single readings can be large; an effect the other way counts as inactive or inconclusive. Potency is read from the fitted curve at half-maximal effect.

SMILES	ATXN2 expr inh	S2 tox	A549 tox	Nrf2 block	TGFb SMAD3 inh	HepG2 tox
Cc1ccc(NC2=CC(=O)C(=O)c3ccccc32)c(C)c1	nt	?	-5%	?	?	5µM*
COc1ccc(Nc2ccc3c(c2)=NC2(CCCCC2)[N+]=3[O-])cc1	?	nt	?	?	3.2µM*	13µM*
Nc1ccc(C(=O)N/N=C/c2cn(Cc3ccccc3F)c3ccccc23)cc1	-26%	i	-3%	9%	0%	-16%
NC(=O)c1cc(C(=O)c2cccc(Cl)c2Cl)c[nH]1	4%	i	0%	-5%	-2%	-19%
COc1ccc(-n2c(C)cc(/C=C3\SC(=O)NC3=O)c2C)cc1	65%	i	-24%	?	0%	-50%
Cc1ccc(NC(=O)c2ccc(OC(F)(F)F)cc2)cc1S(=O)(=O)N(C)C	-26%	i	-6%	12µM*	?	-33%
Cc1ccc(S(=O)(=O)N2CCCCC2)cc1NC(=O)c1cc(F)c(F)c(F)c1F	-6%	i	2%	-2%	0%	15%
Cc1ccc(C(=O)Nc2cccc(S(=O)(=O)N3CCCCC3)c2)cc1[N+](=O)[O-]	?	?	-15%	16µM*	?	-8%
CN(C)CCCN(C(=O)/C=C/c1cccs1)c1nc2ccc(F)cc2s1	?	nt	-14%	0%	17%	16µM*
CC(=O)Nc1ccc(S(=O)(=O)NCCC(=O)OCC(=O)NNC(=O)c2ccccc2)cc1	6%	i	2%	11%	-12%	-2%
COc1ccc(Cl)cc1Nc1ccc2cc(S(=O)(=O)N3CCCCC3)ccc2n1	-13%	?	-10%	-16%	-17%	-9%
C=CCC[C@H](Cc1ccc(F)cc1)C(=O)OC[C@H](Cc1c[nH]c2ccccc12)NC(=O)[C@H](CC=C)CC(=O)NCCO	?	?	-4%	-21%	?	-21%
COC(=O)c1cccc(NC(=O)NC(=O)c2ccc(Cl)cc2)c1	?	?	-21%	10µM*	0%	-13%
COc1ccccc1NC1=Nc2cccc3cccc1c23	-21%	?	26µM*	-28%	-27%	-23%
CC(=O)Nc1cccc(NC(=O)CS(=O)(=O)c2cn(CC(=O)N(C(C)C)C(C)C)c3ccccc23)c1	15%	i	3%	0%	-1%	3%
COc1ccc2ccccc2c1CNC(C)c1ccccc1 (stereo not drawn)	nt	i	1%	-26%	4%	-30%
CCC1CCCCN1C(=O)CSc1nc(-c2ccc(OC)cc2)cc(C(F)(F)F)n1 (stereo not drawn)	?	?	-6%	21µM*	?	-34%
CCOC(=O)c1c(NC(C)=O)c2c3c(sc2n1Cc1ccc(Cl)cc1)CCCC3	nt	nt	-7%	-14%	nt	-2%
COc1ccc(NC(=O)CC2CC3CCC2C3)cc1S(=O)(=O)N1CCOCC1 (stereo not drawn)	-12%	?	-4%	0%	?	-2%
O=C(c1cc2c(Cl)nc3ccccc3c2s1)N1CCCCC1	26%	i	-4%	7%	?	-13%
O=C1NC2CCCCC2C(=O)N1OS(=O)(=O)c1ccccc1 (stereo not drawn)	?	16µM*	-25%	-4%	0%	-24%
COc1ccc(CS(=O)(=O)/C(Cl)=C(/Cl)C(=O)Nc2ccc(OC)nc2)cc1	13µM*	?	21µM*	16µM*	?	-107%
Cc1ccc(NC(=O)c2ccc(CNS(=O)(=O)c3ccc4c(c3)C(C)(C)C(=O)N4C)cc2)cc1F	nt	nt	-19%	23µM*	-7%	-14%
Cc1nn(C)c(C)c1CNC(=O)c1cc2n(n1)C(C(F)(F)F)CC(c1cccs1)N2 (stereo not drawn)	-29%	?	-7%	18µM*	4%	-11%
CCOC(=O)c1c(-c2ccccc2)oc2ccc(NS(=O)(=O)c3cc(C)c(C)cc3C)cc12	-13%	i	1%	-52%	?	-32%
SMILES	ATXN2 expr inh	S2 tox	A549 tox	Nrf2 block	TGFb SMAD3 inh	HepG2 tox
Cc1cncn1CCc1nc2c3ccccc3nc(SCC(=O)Nc3cccc(Cl)c3)n2n1	25µM*	16µM*	16µM*	-18%	?	-34%
CCOC(=O)C1CCN(c2c(C(=O)c3ccc(C)cc3)cnc3ccc(F)cc23)CC1	4%	i	2%	10%	-27%	-9%
Cn1c(=O)c2c(SCC(=O)Nc3ccc4c(c3)OCCO4)nc(CC(C)(C)C)nc2n(C)c1=O	-2%	i	?	7.3µM*	8%	5%
O=C(NCc1nnc2c3ccccc3c(-c3ccccc3)nn12)c1ccc(Cl)cc1	nt	nt	?	21µM*	-18%	1%
c1cn2c(-c3ccc(N4CCOCC4)cc3)cncc2n1	26%	i	nt	nt	25%	13%
O=C(c1cccs1)N1CCCC(N2CCN(c3cccc(C(F)(F)F)c3)CC2)C1 (stereo not drawn)	-6%	i	-10%	21µM*	-15%	-21%
Cc1cccc(C)c1NC(=O)CN(C)C(=O)COc1cccc2c1OC(C)(C)C2	7%	i	4%	5%	-1%	3%
Nc1c(C(=O)NCc2ccco2)c2nc3ccccc3nc2n1CCc1ccc(F)cc1	-34%	nt	-6%	?	16µM*	-103%
COc1ccc(-n2c(SCC(=O)N3CCCCC3)nc3ccccc3c2=O)cc1	-10%	?	-13%	-5%	9%	-7%
CCn1c(SCC(=O)NC2=NCCS2)nnc1C(C)NC(=O)c1ccccc1Br (stereo not drawn)	0%	i	2%	8%	24%	2%
Nc1ccc2ccc(O)cc2c1	-10%	?	0%	6%	-14%	10%
C=C(CCC(=O)c1ccccc1)C(=O)c1ccccc1	?	?	-1%	-13%	-33%	10µM*
O=C(CSCc1ccco1)N1CCc2ccccc21	29%	i	-7%	?	23%	9%
CCC1Oc2ccc(C)cc2N(CC(=O)N(Cc2ccc(C)o2)C2CC(C)(C)NC(C)(C)C2)C1=O (stereo not drawn)	?	?	-14%	-1%	?	13µM*
Cc1ccc(-n2cc(S(=O)(=O)c3ccc(C)cc3)[nH]c2=O)cc1	-11%	i	6%	3%	?	3.2µM*
CN(C(=O)CSc1nnc(COc2ccccc2)o1)c1ccccc1	0%	i	-1%	-26%	5%	-17%
Cc1ccc(NS(=O)(=O)c2ccc3c(c2)OCCCO3)cc1S(=O)(=O)N1CCOCC1	2%	i	-9%	?	-1%	-19%

Screening results: PubChem, National Center for Advancing Translational Sciences (NCATS)
